This is one part of a sample in which hits are shown more often than they occur.
Tg IFNy HTS – T. gondii growth inhibition with IFN-gamma, primary screen, cell-based | Toxoplasma gondii growth in IFN-gamma-treated host cells; hits give low values | activity change, negative = inhibition, % (no concentration beside the values) | hit rate 3.8% among 69,000 | AID 1259416, 2018; in the data active means activity change below about -70%, passing the limit was not always enough;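 further: host cells are HeLa cells infected with Toxoplasma gondii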
* hit, by the source's call; i = inactive.

SMILES | Tg IFNy HTS
Cc1ccc(-c2nc(CNS(=O)(=O)c3ccc(C(C)C)cc3)c(C)o2)cc1 | -105*
CS(=O)(=O)c1cnc(N2CCCCC2)nc1C1CCN(C(=O)Cc2ccsc2)CC1 | -19
COc1ccc(NC(=O)N2CCC3(CC2)NC(=O)c2ccc(Cl)cc2N3C)cc1OC | 188
CCOc1ccc(-c2nc(Cn3nnc(C(=O)Nc4ccccc4CC)c3C)c(C)o2)cc1 | -11
c1ccc2nc3c(cc(N4CCOCC4)c4ccccc43)nc2c1 | -104*
CCN(Cc1nccn1C)C(=O)c1ccc(-c2c(F)cccc2OC)nc1 | -4
N#Cc1nc(-c2ccc(C(F)(F)F)cc2)oc1N | -96*
CC(C)n1c2ccccc2c2c1cc(C(=O)N(C)Cc1ccccn1)n2-c1ncccn1 | -15
O=C(NCC1Cn2nnc(-c3cccc(F)c3)c2CO1)[C@H]1CCCO1 (some centres undefined) | -27
COc1ccc(CNC(=O)c2nc3c(s2)CCN(C(=O)CC(C)C)CC3)cc1 | 17
Cc1nn(-c2ccccc2)c(C)c1S(=O)(=O)N1CCn2cncc2C1 | -16
CC(C)n1nc(COCCN(C)C)c2c1CN(c1nccs1)CC2 | 0
O=C(Nc1ccc(N2CCCCC2)cc1)c1ccccc1Cl | 199
O=C(Cc1ccccn1)N1CCC(C(O)c2cccs2)CC1 (centres undefined) | 33
FC(F)(F)c1ccc(C2=NCCO2)cc1 | 25
CCc1cnc(C)nc1-c1cccc(-n2cccn2)c1 | 10
CC1(C)CC[C@]2(C(=O)O)CC[C@]3(C)C(=CCC4[C@@]5(C)CC[C@@H](O)C(C)(C)C5CC[C@]43C)C2C1 (some centres undefined) | -58
COc1ccc(OC)c(NC(=O)c2cncc(NS(=O)(=O)c3ccc(Br)cc3)c2)c1 | 19
C=CCOCC1CC2OCCN(C(=O)NCc3cccnc3)C2C1 (centres undefined) | 37
COc1ccc(Oc2cccc(F)c2CNC(=O)c2ccc(OC)cc2)cc1 | -88*
CCOc1ccc2nc(SCC(=O)c3ccc(F)cc3)sc2c1 | -79*
Fc1cccc(CNc2nc(-c3nnc(-c4ccccc4)o3)nc3ccccc23)c1 | 123
C[C@H](CO)N1C[C@H](C)[C@@H](CN(C)Cc2ccc(-c3ccccc3)cc2)Oc2c(NS(C)(=O)=O)cccc2C1=O | -52
CSc1scc(NS(=O)(=O)c2ccc(Cl)cc2)c1S(=O)(=O)C(C)C | -47
CCc1ccccc1NC(=O)c1nc(Nc2ccccc2)c2ccccc2n1 | -69
SMILES | Tg IFNy HTS
CC(=O)N1CCC2(CC1)OC(=O)C(C)=C2C(=O)NCCCN1CC(C)CC(C)C1 (centres undefined) | 17
CCn1cc(Cn2ccnc2-c2ccc(C(=O)O)cc2)cn1 | -5
Cc1nn(CC(C)C(=O)N2CCCC2c2ncc3c(n2)CCNC3)c(C)c1C (centres undefined) | 5
COc1ccc(CN(C(=O)c2cc(C(C)C)c3nncn3n2)C2CCN(C)CC2)cc1 | 6
O=C(CN1C(=O)CCc2cc(Br)ccc21)N1CCN(c2ccccc2)CC1 | -43
COc1ccc(-c2nc3c(s2)CN(S(=O)(=O)c2ccc(C(C)C)cc2)CC3)cc1 | -16
Cc1oc(-c2ccccc2Cl)cc1C(=O)N1CCNC(=O)CC1 | -31
CCCC#Cc1ccc2c(c1)O[C@H](CN(C)Cc1ccccn1)[C@@H](C)CN([C@H](C)CO)S2(=O)=O | -29
Cc1nc(CN2C[C@H]3CN(CC4CC4)C(=O)[C@@H]3C2)cs1 | 235
COc1cccc(-c2noc(-c3c(O)c4cc(C)ccc4[nH]c3=O)n2)c1 | -6
CC(C)(C)c1cc(C(F)(F)F)nc(SCCCNC(=O)CCc2ccccc2)n1 | -74*
Cc1ccccc1C1CC(=O)c2cnc3[nH]n(-c4ccccc4)c(=O)c3c2C1 (centres undefined) | -91*
O=C(c1cc2cccnc2n(Cc2ccccc2F)c1=O)N1CCN(c2ccccc2F)CC1 | 36
CN1C2CCC1CC(OC(=O)c1c[nH]c3ccccc13)C2 (centres undefined) | 12
Cc1cc(C)cc(NC(=O)CC(=O)N2CCC3(CC2)C(=O)NCCN3C)c1 | 47
CCOc1cc2c(cc1-c1nccn1CCc1cnc[nH]1)CCC2 | -1
COc1ccc(-c2nc(CNS(=O)(=O)c3ccc(C)c(C)c3)c(C)o2)cc1 | 32
CC(=O)Nc1ccc(-c2nccn2CCn2cccn2)cc1 | 47
C[C@@H]1CN([C@H](C)CO)C(=O)CCCn2nncc2CO[C@H]1CN(C)Cc1cccc2c1OCCCO2 | -88*
CCOC(=O)c1cccc(P(C)(C)=O)c1 | 14
Cc1ccccc1-c1nc(Cn2ccn3nc(-c4cccs4)cc3c2=O)c(C)o1 | 119
CCCCC(CC)CN=C(N)NC(N)=NCCCCCCN=C(N)NC(N)=NCC(CC)CCCC (centres undefined) | -79*
COCC1(Cn2cnc(-c3ccccc3)c2-c2nccn2C)CC1 | -3
O=C1CCC2(CCN(Cc3cccs3)CC2)N1Cc1ccccc1 | 0
CN(C)CCN1C(=O)c2cccc3cc(NC(N)=O)cc(c23)C1=O | -32
O=C(c1cc2cccnc2n(Cc2ccc(F)cc2)c1=O)N1CCN(c2ccccc2Cl)CC1 | -84*

Screening data deposited in PubChem by Broad Institute.
